The record followed here is PubChem BioAssay AID651582 (Sanford-Burnham Center for Chemical Genomics, 2012).

Hit rate of the full screen: of about 230,000 compounds, about 1,500 (0.65%) were called active.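 How the source made its calls: active means pattern-corrected inhibition of lipid staining of at least 50% with the nuclear-stain viability signal not falling by more than 50%; inactive means the rest, inconclusive results apart.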 The list comes from a sample in which actives are over-represented; it also holds similar structures and randomly drawn compounds.

This assay can be described thus: TAG lipid buildup reduction in H9c2 cells – cell-based, uHTS, fluorescence, primary screen (AID 651582).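 On inhibition: 0% = DMSO wells and 100% = triacsin C control wells.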 As to conditions: Nile Red lipid (TAG) fluorescence, at 12.5 µM, cells loaded with 200 µM oleic acid; DAPI nuclei signal change (viability), lower = more cytotoxic: measured here: DAPI nuclei count viability; inhibition: stronger effect = higher value.
Usually inhibition stands for the relative decrease from the control value, in per cent. `CCCCN1C(=O)/C(=C/C=C2/C=Cc3ccccc3N2CC)SC1=S`: the DAPI nuclei signal change (viability), lower = more cytotoxic is 10.9% and the inhibition was 87.8% (active).

Take `CCOC(=O)C1CCCN(C(=O)c2ccc(C)c(S(=O)(=O)N3CCCCC3)c2)C1` (stereo not given): the DAPI nuclei signal change (viability), lower = more cytotoxic amounted to 0.656% and the inhibition is -11.3% (inactive).

Turning to `O=C(O)c1ccc([N+](=O)[O-])cc1Sc1ccsc1`, the DAPI nuclei signal change (viability), lower = more cytotoxic is -1.85% and the inhibition is -10.5% (inactive).

Take `CCc1nc2c(OCc3ccc(F)c(F)c3)cccn2c1N(C)C(=O)c1ccco1`: the DAPI nuclei signal change (viability), lower = more cytotoxic was determined as -19.3% and the inhibition was 7.19% (inactive).

As for `CCN(CC(=O)Nc1ccc(NC(C)=O)cc1)C(=O)CSC(=S)N1CCCC1`, the DAPI nuclei signal change (viability), lower = more cytotoxic is -7.39% and the inhibition is -13.5% (inactive).

Regarding `COc1ccc(Nc2cc(=O)oc3ccccc23)cc1`, the DAPI nuclei signal change (viability), lower = more cytotoxic is -14.8% and the inhibition is 52.3% (active).

Take `COc1ccc(/C=C2\CCc3ccccc3C2=O)c(OC)c1OC`: the DAPI nuclei signal change (viability), lower = more cytotoxic is -2.46% and the inhibition is -5.18% (inactive).

`CCN(CC)C(=O)C1=C(C)N(Cc2ccccc2)C(=O)C(CC(=O)NC(c2ccccc2)c2ccccc2)C1` (stereo not given): the DAPI nuclei signal change (viability), lower = more cytotoxic was -1.27% and the inhibition is 22.4% (inactive).

As for `c1ccc(Cn2nnc3c(NCC4CC4)ncnc32)cc1`, the DAPI nuclei signal change (viability), lower = more cytotoxic is -8.3% and the inhibition was 23.9% (inactive).

On to `OCc1ccc(OCCCOc2cccc3cccnc23)cc1`, for which the DAPI nuclei signal change (viability), lower = more cytotoxic was 12.3% and the inhibition is -32.6% (inactive).

On to `CCOC(=O)C1(C)CCCN(C(=O)c2ccc(N(C)C)cc2)C1` (stereo not given), for which the DAPI nuclei signal change (viability), lower = more cytotoxic was 5.71% and the inhibition was -6.89% (inactive).

`O=C(CCc1ccc(S(=O)(=O)N2CCOCC2)cc1)OCC(=O)c1ccc(Br)cc1`: the DAPI nuclei signal change (viability), lower = more cytotoxic is 5.4% and the inhibition was -35.9% (inactive).

In the case of `COC(C[C@H](O)CC(=O)[C@@H](C)OCc1ccccc1)OC`, the DAPI nuclei signal change (viability), lower = more cytotoxic worked out at 5.4% and the inhibition is -8.13% (inactive).

Consider `O=C(Nc1ccc(C(=O)N2CCCCC2)cc1)c1cccc([N+](=O)[O-])c1`, for which the DAPI nuclei signal change (viability), lower = more cytotoxic turned out to be 5.03% and the inhibition is 3.82% (inactive).

With `COc1ccccc1NC1=NC(c2ccc(Cl)cc2)N=C(N)N1` (stereo not given), the DAPI nuclei signal change (viability), lower = more cytotoxic is -23.4% and the inhibition is 58.3% (active).

On to `CCN(c1ccccc1)S(=O)(=O)c1ccc(C(=O)Nc2ccccc2OC)cc1`, for which the DAPI nuclei signal change (viability), lower = more cytotoxic was 2.43% and the inhibition is 4.73% (inactive).

Take `O=C1/C(=C/c2cccs2)CCc2ccccc21`: the DAPI nuclei signal change (viability), lower = more cytotoxic is 3.51% and the inhibition was -10.1% (inactive).

As for `COc1cccc(NC(=O)CN(C)C(=O)c2ccccc2CCc2ccccc2)c1`, the DAPI nuclei signal change (viability), lower = more cytotoxic is -2.81% and the inhibition was 1.2% (inactive).

With `COC(=O)c1ccc(SCc2ccccc2)nc1`, the DAPI nuclei signal change (viability), lower = more cytotoxic was 0.616% and the inhibition was -5.84% (inactive).

In the case of `COc1ccc(-c2cc(NC=O)c3ncc(-c4cc(OC)c(OC)c(OC)c4)n3c2)c(OC)c1`, the DAPI nuclei signal change (viability), lower = more cytotoxic stood at -24.8% and the inhibition was 52.6% (active).

Turning to `C=C1CCC(N(O)c2cc(C)on2)C(=C)CCC2C1CC2(C)C` (stereo not given), the DAPI nuclei signal change (viability), lower = more cytotoxic turned out to be 2.7% and the inhibition was -2.19% (inactive).

On to `COc1ccccc1Nc1nc(N)nc(CN(C)C2CCCCC2)n1`, for which the DAPI nuclei signal change (viability), lower = more cytotoxic worked out at -2.24% and the inhibition was -18.7% (inactive).

As to `COc1ccc2nc(SCC(=O)Nc3c(C)cc(C)cc3C)[nH]c2c1`, the DAPI nuclei signal change (viability), lower = more cytotoxic was -8.51% and the inhibition is 24.4% (inactive).

In the case of `Cc1cccc(OCC(=O)OCC(=O)Nc2ccc(Cl)cn2)c1`, the DAPI nuclei signal change (viability), lower = more cytotoxic was 5.47% and the inhibition was -14.4% (inactive).

As for `CC(=O)Nc1cccc(-c2ccnc3c2CC(C)(C(=O)NCc2ccco2)O3)c1` (stereo not given), the DAPI nuclei signal change (viability), lower = more cytotoxic came out at -40.5% and the inhibition was 43.4% (inactive).

On to `CCCCNc1c(-c2ccc(OC)c(Sc3ccc(OC)cc3)c2)nc2ccc(Cl)cn12`, for which the DAPI nuclei signal change (viability), lower = more cytotoxic was 65.8% and the inhibition is 11.1% (inactive).

Take `O=c1c(Cl)c(NC2CC2)cnn1-c1ccccc1`: the DAPI nuclei signal change (viability), lower = more cytotoxic is -5.81% and the inhibition was -2.29% (inactive).

On to `O=C(NCCO)c1cccc(-c2cccc3nccn23)c1`, for which the DAPI nuclei signal change (viability), lower = more cytotoxic is 4.67% and the inhibition is -6.44% (inactive).

Consider `COc1cc(OC)c2ccc(=O)oc2c1C(CCN1CCN(c2ccccc2)CC1)c1ccc2c(c1)OCO2` (stereo not given), for which the DAPI nuclei signal change (viability), lower = more cytotoxic came to 10.1% and the inhibition is 25.2% (inactive).

In the case of `COc1ccc(Cl)cc1NC(=O)CN(C)C(=O)c1cc(-c2cccs2)nn1-c1ccccc1`, the DAPI nuclei signal change (viability), lower = more cytotoxic is 3.57% and the inhibition was 2.51% (inactive).

For `COc1cc(C(=O)OCC(=O)NC23CC4CC(CC(C4)C2)C3)cc(OC)c1OC`, the DAPI nuclei signal change (viability), lower = more cytotoxic was -0.331% and the inhibition was -18.4% (inactive).

For `COc1ccc(-c2sc3ccc(OC)cc3c2C#Cc2ccccn2)cc1`, the DAPI nuclei signal change (viability), lower = more cytotoxic was 5.72% and the inhibition was 13.1% (inactive).

Take `CC1(C(=O)NCc2ccco2)Cc2c(-c3ccc4c(c3)OCO4)ccnc2O1` (stereo not given): the DAPI nuclei signal change (viability), lower = more cytotoxic was -35.6% and the inhibition is 52.2% (active).

For the molecule `O=C1Nc2ccc(Br)cc2/C1=N/N=C/C1=C(N2CCOCC2)C(=C\c2ccccc2)/CC1`, the DAPI nuclei signal change (viability), lower = more cytotoxic is -30.7% and the inhibition was 142% (active).

With `CC1(c2ccccc2)CC(C)(C)N(C(=O)c2cc([N+](=O)[O-])cc([N+](=O)[O-])c2)c2ccccc21` (stereo not given), the DAPI nuclei signal change (viability), lower = more cytotoxic is -2.38% and the inhibition is 54.1% (active).

Consider `COc1cc(C(O)c2nc(-c3cnn(C)c3)cs2)ccc1F` (stereo not given), for which the DAPI nuclei signal change (viability), lower = more cytotoxic is -5.42% and the inhibition is -0.779% (inactive).

For `Cc1onc(-c2c(F)cccc2Cl)c1C(=O)OCC(=O)N1C(C)CCCC1C` (stereo not given), the DAPI nuclei signal change (viability), lower = more cytotoxic amounted to -2.4% and the inhibition is 8.89% (inactive).

For the molecule `CCN(CC)CCC(c1ccc2c(c1)OCO2)c1c(OC)cc(OC)c2c(-c3ccccc3)cc(=O)oc12` (stereo not given), the DAPI nuclei signal change (viability), lower = more cytotoxic was -32.4% and the inhibition was 57.5% (active).

For the molecule `CN(Cc1ccc(CNC[C@H]2O[C@@H](n3cnc4c(N)ncnc43)[C@H](O)[C@@H]2O)o1)S(C)(=O)=O`, the DAPI nuclei signal change (viability), lower = more cytotoxic is 2.25% and the inhibition was 3.67% (inactive).

For the molecule `CCN(CC)S(=O)(=O)c1ccc(N2CCOCC2)c(NC(=O)c2ccc(=O)n(C)n2)c1`, the DAPI nuclei signal change (viability), lower = more cytotoxic is -1.89% and the inhibition was 5.11% (inactive).
